Results taken from PubChem BioAssay (Tox21).
Inconclusive results are not listed. A call without a number means that no potency is given here. Values without a mark were called inactive. Active and inactive are the calls of the source. Calls follow the shape of the dose curve; as a rule, active = well fitted curve in the direction sought with a large enough effect in the repeat runs; inconclusive = weak or mixed curves; inactive = no such curve, though single readings can be large; an effect the other way counts as inactive or inconclusive.

Experiments:
[1] = qHTS RealTime-Glo MT Cell Viability Assay in HepG2 cells - 40 hour (AID 1224870); also: nearly all actives have a fitted effect of over 50% in size
Summary of the method: (§1)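 HepG2 cells mixed with RealTime-Glo MT reagents (NanoLuc plus cell-permeant prosubstrate) were seeded at 600 cells/well, incubated 5 h at 37 C/5% CO2, then pinned with compounds in DMSO; nonlytic luminescence tracked viability during 40 h treatment.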

[2] = A CellTox Green Cytotoxicity Assay to monitor cytotoxicity in HEK293 cells - 40 hour (AID 1224871); also: nearly all actives have a fitted effect of over 45% in size
Summary of the method: (§2)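 Tox21 screen in HEK293: membrane-impermeant cyanine dye fluoresces on binding dead-cell DNA; compound pinned 5 h post-seeding, plates held at 37 C, signal read repeatedly through 40 h.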

[3] = qHTS RealTime-Glo MT Cell Viability Assay in HEK293 cells - 16 hour (AID 1224872); also: nearly all actives have a fitted effect of over 50% in size; also: potency is read from the fitted curve at half-maximal effect
Summary of the method: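 Assay medium contained NanoLuc luciferase plus cell-permeant prosubstrate, added with HEK293 cells at 600 cells/well. After 5 h at 37 C/5% CO2 compounds were added; plates stayed at 37 C for 40 h with serial luminescence reads.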

[4] = qHTS RealTime-Glo MT Cell Viability Assay in HepG2 cells - 8 hour (AID 1224873); also: nearly all actives have a fitted effect of over 55% in size
Summary of the method: as §1

[5] = qHTS RealTime-Glo MT Cell Viability Assay in HEK293 cells - 40 hour (AID 1224874); settings: RealTime-Glo luminescence; max response: stronger effect = lower value; also: nearly all actives have a fitted effect of over 50% in size; also: potency is read from the fitted curve at half-maximal effect
Summary of the method: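 HEK293 + NanoLuc + prosubstrate, 600 cells/well; 5 h, 37 C/5% CO2; compound 23 nL in DMSO by pintool; 37 C; luminescence read at 0, 8, 16, 24, 32 and 40 h time points.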

[6] = A CellTox Green Cytotoxicity Assay to monitor cytotoxicity in HEK293 cells - 24 hour (AID 1224875); also: series mostly up to about 77 µM; nearly all actives have a fitted effect of over 45% in size
Summary of the method: as §2

[7] = A CellTox Green Cytotoxicity Assay to monitor cytotoxicity in HepG2 cells - 16 hour (AID 1224876); also: nearly all actives have a fitted effect of over 45% in size
Summary of the method: (§3)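 Measurements at 0, 8, 16, 24, 32 and 40 h of treatment captured CellTox Green fluorescence in HepG2 cells that had been co-plated with reagent and preincubated 5 h at 37 C/5% CO2.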

[8] = qHTS RealTime-Glo MT Cell Viability Assay in HepG2 cells - 32 hour (AID 1224877); also: nearly all actives have a fitted effect of over 55% in size
Summary of the method: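 qHTS, HepG2, 600 cells/well, RealTime-Glo (NanoLuc + prosubstrate) added with cells; 5 h preincubation; DMSO compound addition; 37 C; luminescence at 0/8/16/24/32/40 h.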

[9] = A CellTox Green Cytotoxicity Assay to monitor cytotoxicity in HepG2 cells - 24 hour (AID 1224878); also: nearly all actives have a fitted effect of over 45% in size
Summary of the method: as §3

[10] = A CellTox Green Cytotoxicity Assay to monitor cytotoxicity in HepG2 cells - 40 hour (AID 1224879); also: nearly all actives have a fitted effect of over 40% in size
Summary of the method: as §3

Compound | Potency [1] | Potency [2] | Potency [3] | outcome [4] | Potency [5] | Potency [6] | Potency [7] | Potency [8] | Potency [9] | max response [5] [%] | Potency [10]
CSc1nc(NC2CC2)nc(NC(C)(C)C)n1 | inactive | inactive | 24.5 µM (active) | inactive | 24.5 µM (active) | inactive | inactive | inactive | inactive | – | –
CCO[Si](CCCN=C=O)(OCC)OCC | inactive | inactive | inactive | inactive | – | inactive | inactive | inactive | inactive | 0.0382 | inactive
CSc1ccc(C=O)cc1 | inactive | inactive | inactive | inactive | – | inactive | inactive | inactive | inactive | 0.555 | inactive
CO[Si](OC)(OC)OC | inactive | inactive | inactive | inactive | – | inactive | inactive | inactive | inactive | 16.8 | inactive
CC(C)c1ccc2oc3nc(N)c(C(=O)O)cc3c(=O)c2c1 | inactive | inactive | inactive | inactive | – | inactive | inactive | inactive | inactive | 13 | inactive
CCCC(C)C(=O)O (stereo not given) | inactive | inactive | inactive | inactive | – | inactive | inactive | inactive | – | -23.4 | –
CCCC(=O)O[C@]1(C(=O)CCl)[C@@H](C)C[C@H]2[C@@H]3CCC4=CC(=O)C=C[C@]4(C)[C@@]3(F)C(=O)C[C@@]21C | inactive | inactive | inactive | inactive | – | inactive | inactive | inactive | inactive | -19.8 | inactive
CCN(CC)C(=O)c1ccc(O)c(OC)c1 | inactive | inactive | inactive | inactive | – | inactive | inactive | inactive | inactive | 1.73 | inactive
COc1cccc(OC)c1 | inactive | inactive | inactive | inactive | – | inactive | inactive | inactive | inactive | 0.816 | inactive
C=C(C)C(=O)NCCC[N+](C)(C)C | inactive | inactive | inactive | inactive | – | inactive | inactive | inactive | inactive | 0.623 | inactive
C1COCCO1 | inactive | inactive | inactive | inactive | – | inactive | inactive | inactive | inactive | 4.29 | –
CCCCc1ccc2cccc(S(=O)(=O)O)c2c1 | inactive | inactive | inactive | inactive | – | inactive | inactive | inactive | – | 3.37 | –
NC(N)=NS(=O)(=O)c1ccc(N)cc1 | inactive | inactive | inactive | inactive | – | inactive | inactive | inactive | inactive | -4.08 | inactive
OCC(O)[C@@H](O)[C@H](O)[C@H](O)CO[C@H]1O[C@H](CO)[C@@H](O)[C@H](O)[C@H]1O (stereo not given in full) | inactive | inactive | inactive | inactive | – | inactive | inactive | inactive | inactive | -0.563 | –
COC(=O)CCCC(=O)O | inactive | inactive | inactive | inactive | – | inactive | inactive | inactive | inactive | 10.9 | inactive
CC1CCN(CCCC(=O)c2ccc(F)cc2)CC1 | inactive | inactive | inactive | inactive | – | inactive | inactive | – | inactive | -2.98 | inactive
COCCOC(=O)CC#N | inactive | inactive | inactive | inactive | – | inactive | inactive | inactive | inactive | 1.9 | inactive
OCCCCCCO | inactive | inactive | inactive | inactive | – | inactive | inactive | inactive | inactive | -17.6 | inactive
Cc1ncc(CSSCc2cnc(C)c(O)c2CO)c(CO)c1O | inactive | inactive | inactive | inactive | – | inactive | inactive | inactive | – | 5.83 | inactive
CCCc1ccc(N)cc1 | inactive | inactive | inactive | inactive | – | inactive | inactive | inactive | inactive | -1.79 | inactive
COc1nc(C)nc(N)n1 | inactive | inactive | inactive | inactive | – | inactive | inactive | inactive | – | -1.44 | inactive
CCCCCCCCCCCCCCCCCC(=O)OCCCCCCCCCCCCCC(C)C | inactive | inactive | inactive | inactive | – | inactive | inactive | inactive | inactive | 1.07 | inactive
